# From PubChem BioAssay AID720664 (National Center for Advancing Translational Sciences (NCATS), 2013)
# Records with an inconclusive call do not appear. A call without a number means that no potency is given here. Active and inactive are the calls of the source. Calls come from the whole dose curve; as a rule, active = well fitted inhibition curve with a large enough effect; inconclusive = small, poorly fitted or top-dose-only effect; inactive = flat fitted curve, though single readings scatter.
# Biological target: Galactokinase (Homo sapiens) (UniProt P51570)
# Sequence (P51570 whole entry, looked up): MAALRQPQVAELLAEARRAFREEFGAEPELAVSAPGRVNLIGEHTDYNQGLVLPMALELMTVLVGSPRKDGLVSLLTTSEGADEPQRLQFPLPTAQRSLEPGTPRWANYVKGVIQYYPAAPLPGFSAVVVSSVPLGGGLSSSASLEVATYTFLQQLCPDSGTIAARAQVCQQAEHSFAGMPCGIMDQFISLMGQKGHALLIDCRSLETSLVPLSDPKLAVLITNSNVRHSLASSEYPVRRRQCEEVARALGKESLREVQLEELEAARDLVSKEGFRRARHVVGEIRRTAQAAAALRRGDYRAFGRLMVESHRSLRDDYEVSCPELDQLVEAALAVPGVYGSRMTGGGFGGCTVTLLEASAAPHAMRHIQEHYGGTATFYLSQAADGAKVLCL
# Assay: qHTS for Inhibitors of Human Galactokinase (GALK): SAR round 3
# Conditions: ADP detection luminescence, 1 h; series mostly up to 57.5 µM
# Procedure, shortened: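 Human GALK (5 nM) with 35 µM ATP and 100 µM galactose in 20 mM HEPES pH 8.0, 5 mM MgCl2, 60 mM NaCl reacted 1 h at room temperature. Luminescent ADP detection was used; qHTS retest of cherry-picked actives.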
row,SMILES,Potency
1,CC1(C)CC(=O)C2=C(C1)NC(Nc1nc3ccccc3o1)=NC21CCCC1,inactive
2,O=C1CCCC2=C1C(c1[nH]ncc1Cl)N=C(Nc1nc3ccc(Cl)cc3o1)N2 (centres undefined),inactive
3,CC1=C(C(=O)NC2CC2)C(c2[nH]ncc2Cl)N=C(Nc2nc3ccccc3o2)N1 (centres undefined),inactive
4,CC1=C(C(=O)Nc2ccc(Cl)cc2)C(c2ccccc2Br)N=C(Nc2nc3ccccc3o2)N1 (centres undefined),inactive
5,O=C1CCCC2=C1C1(CCCOC1)N=C(Nc1nc3ccccc3o1)N2 (centres undefined),inactive
6,Cc1ccc2oc(NC3=NC(c4[nH]ncc4Cl)C4=C(CCCC4=O)N3)nc2c1 (centres undefined),inactive
7,O=C1CCCC2=C1C(c1[nH]ncc1Cl)N=C(Nc1nc3c(Br)cccc3o1)N2 (centres undefined),inactive
8,CC1=C(C(=O)NC2CCCC2)C(c2[nH]ncc2Cl)N=C(Nc2nc3ccccc3o2)N1 (centres undefined),inactive
9,CC(C)CN1CC2=C(C1=O)C(c1ccccc1Cl)N=C(Nc1nc3ccccc3o1)N2 (centres undefined),inactive
10,O=C1CCCC2=C1C(c1[nH]ncc1Cl)NC(=NCc1ccoc1)N2 (centres undefined),inactive
11,CCc1ccc2oc(=O)cc(CN3CCN(c4ccccc4F)CC3)c2c1,inactive
12,O=C1CCCC2=C1C1(CCCC1)N=C(Nc1nc3cc4ccccc4cc3o1)N2,inactive
13,Cn1cccc1CN=C1NC2=C(C(=O)CCC2)C(c2[nH]ncc2Cl)N1 (centres undefined),inactive
14,CC1=C(C(=O)Nc2nc3ccccc3s2)C(c2[nH]ncc2Cl)N=C(Nc2nc3ccccc3o2)N1 (centres undefined),inactive
15,Cc1nc(Nc2nc3ccccc3o2)nc(-c2ccccc2Br)c1C(=O)NCc1ccccc1,inactive
16,Nc1ncc(S(=O)(=O)N2CCOCC2)s1,inactive
17,CC1=C(C(=O)Nc2nc3ccccc3s2)C2(CCCC2)N=C(Nc2nc3ccccc3o2)N1,inactive
18,CC1=C(C(=O)Nc2noc3ccccc23)C(c2nn(C)cc2Cl)N=C(Nc2nc3ccccc3o2)N1 (centres undefined),inactive
19,O=C1CCCC2=C1C(c1[nH]ncc1Cl)NC(=NCc1ccccn1)N2 (centres undefined),inactive
20,O=C1CCCC2=C1C(c1cccnc1Br)N=C(Nc1nc3ccccc3o1)N2 (centres undefined),inactive

row,SMILES,Potency
1,CC1=C(C(=O)Nc2nncs2)C(c2[nH]ncc2Cl)N=C(Nc2nc3ccccc3o2)N1 (centres undefined),12.2 µM (active)
2,O=C1CCCC2=C1C(c1ccccc1)N=C(Nc1nc3ccccc3o1)N2 (centres undefined),inactive
3,O=C1CCCC2=C1C(c1[nH]ncc1Cl)NC(=NCc1ccco1)N2 (centres undefined),inactive
4,O=C1CCCC2=C1C(c1ccncc1)N=C(Nc1nc3ccccc3o1)N2 (centres undefined),inactive
5,O=C1CCCC2=C1C(c1[nH]ncc1Cl)N=C(Nc1nc3cc([S+](=O)([O-])N4CCCC4)ccc3o1)N2 (centres undefined),inactive
6,O=C1CCCC2=C1C(c1[nH]ncc1Cl)N=C(Nc1nccs1)N2 (centres undefined),inactive
7,Cc1ccc2oc(NC3=NC(c4ccccc4Cl)C4=C(CCCC4=O)N3)nc2c1 (centres undefined),6.11 µM (active)
8,O=C1CCCC2=C1C1(CCCC1)N=C(Nc1nc3cc(-c4ccccc4)ccc3o1)N2,inactive
9,O=C1CCCC2=C1C(c1ccccc1Cl)N=C(Nc1ncc(-c3ccccc3)o1)N2 (centres undefined),inactive
10,O=C1CCCC2=C1C(c1cccnc1Cl)N=C(Nc1nc3ccccc3o1)N2 (centres undefined),inactive
11,Cc1cccc(C2N=C(Nc3nc4ccccc4o3)NC3=C2C(=O)CCC3)c1 (centres undefined),inactive
12,CCOC(=O)c1cnc(NC2=NC(c3ccccc3Cl)C3=C(CCCC3=O)N2)o1 (centres undefined),inactive
13,O=C1CCCC2=C1C(c1[nH]ncc1Cl)NC(=S)N2 (centres undefined),inactive
14,O=C1CCCC2=C1C(c1ccccc1Br)N=C(Nc1nc3ccccc3o1)N2 (centres undefined),6.11 µM (active)
15,COc1ccccc1NC(=O)C1=C(C)NC(Nc2nc3ccccc3o2)=NC1c1ccccc1Br (centres undefined),inactive
16,Cc1noc(C)c1S(=O)(=O)Nc1ccc(C(=O)Nc2ccc(OC(F)(F)F)cc2)cc1,inactive
17,O=C1CCCC2=C1C(c1ccccc1Cl)N=C(c1ccccn1)N2 (centres undefined),inactive
18,Cn1cnc(CN=C2NC3=C(C(=O)CCC3)C(c3[nH]ncc3Cl)N2)c1 (centres undefined),inactive
19,O=C1CCCC2=C1C(c1[nH]ncc1Cl)NC(=NCCc1ccc(O)cc1)N2 (centres undefined),inactive
